Test results from ChEMBL document CHEMBL2218924, “A broad activity screen in support of a chemogenomic map for kinase signalling research and drug discovery” (Biochem J, 2013).

Columns and labels:
[1] = molecular target: T1, Serine/threonine-protein kinase TBK1 (Homo sapiens) (UniProt Q9UHD2); settings: at 10 µM
T1 sequence (whole entry): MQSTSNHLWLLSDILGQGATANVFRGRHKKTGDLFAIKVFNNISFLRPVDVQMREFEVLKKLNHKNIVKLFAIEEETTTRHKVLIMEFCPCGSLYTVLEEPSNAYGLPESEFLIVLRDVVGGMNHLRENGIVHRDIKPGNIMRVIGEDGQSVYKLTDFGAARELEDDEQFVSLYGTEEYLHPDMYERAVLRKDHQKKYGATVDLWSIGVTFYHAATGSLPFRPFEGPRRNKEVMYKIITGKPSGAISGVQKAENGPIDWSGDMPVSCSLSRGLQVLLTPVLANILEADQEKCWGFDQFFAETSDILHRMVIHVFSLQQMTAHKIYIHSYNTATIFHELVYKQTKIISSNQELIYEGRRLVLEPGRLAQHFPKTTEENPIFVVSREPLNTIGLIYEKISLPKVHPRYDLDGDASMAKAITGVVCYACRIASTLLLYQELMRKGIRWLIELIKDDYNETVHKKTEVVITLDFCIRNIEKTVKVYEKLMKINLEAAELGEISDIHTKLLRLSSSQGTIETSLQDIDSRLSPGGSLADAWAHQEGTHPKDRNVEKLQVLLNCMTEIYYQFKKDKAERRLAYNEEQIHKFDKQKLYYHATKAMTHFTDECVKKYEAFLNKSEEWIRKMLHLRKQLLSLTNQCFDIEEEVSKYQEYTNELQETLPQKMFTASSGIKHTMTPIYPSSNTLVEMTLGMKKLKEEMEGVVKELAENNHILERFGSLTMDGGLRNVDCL

[2] = molecular target: T2, TGF-beta receptor type-1 (Homo sapiens) (UniProt P36897); settings: at 1 µM
T2 sequence (whole entry): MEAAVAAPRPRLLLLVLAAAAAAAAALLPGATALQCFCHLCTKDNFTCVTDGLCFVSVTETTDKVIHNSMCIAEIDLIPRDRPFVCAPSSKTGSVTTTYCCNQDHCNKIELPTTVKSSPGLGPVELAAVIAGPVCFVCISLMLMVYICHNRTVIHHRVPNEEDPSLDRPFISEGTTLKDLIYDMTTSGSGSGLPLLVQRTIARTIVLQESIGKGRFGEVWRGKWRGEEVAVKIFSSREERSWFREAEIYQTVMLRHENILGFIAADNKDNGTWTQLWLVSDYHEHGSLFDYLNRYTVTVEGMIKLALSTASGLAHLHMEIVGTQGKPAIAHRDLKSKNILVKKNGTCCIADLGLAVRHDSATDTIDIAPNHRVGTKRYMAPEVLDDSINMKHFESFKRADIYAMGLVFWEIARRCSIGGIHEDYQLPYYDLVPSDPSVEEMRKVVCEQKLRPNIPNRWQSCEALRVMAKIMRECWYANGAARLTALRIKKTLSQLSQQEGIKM

[3] = molecular target: T2, TGF-beta receptor type-1 (Homo sapiens); settings: at 10 µM
[4] = molecular target: Insulin-like growth factor 1 receptor (Homo sapiens) (UniProt P08069); settings: at 1 µM
Sequence of Insulin-like growth factor 1 receptor (Homo sapiens) (P08069 31-736 limits assumed): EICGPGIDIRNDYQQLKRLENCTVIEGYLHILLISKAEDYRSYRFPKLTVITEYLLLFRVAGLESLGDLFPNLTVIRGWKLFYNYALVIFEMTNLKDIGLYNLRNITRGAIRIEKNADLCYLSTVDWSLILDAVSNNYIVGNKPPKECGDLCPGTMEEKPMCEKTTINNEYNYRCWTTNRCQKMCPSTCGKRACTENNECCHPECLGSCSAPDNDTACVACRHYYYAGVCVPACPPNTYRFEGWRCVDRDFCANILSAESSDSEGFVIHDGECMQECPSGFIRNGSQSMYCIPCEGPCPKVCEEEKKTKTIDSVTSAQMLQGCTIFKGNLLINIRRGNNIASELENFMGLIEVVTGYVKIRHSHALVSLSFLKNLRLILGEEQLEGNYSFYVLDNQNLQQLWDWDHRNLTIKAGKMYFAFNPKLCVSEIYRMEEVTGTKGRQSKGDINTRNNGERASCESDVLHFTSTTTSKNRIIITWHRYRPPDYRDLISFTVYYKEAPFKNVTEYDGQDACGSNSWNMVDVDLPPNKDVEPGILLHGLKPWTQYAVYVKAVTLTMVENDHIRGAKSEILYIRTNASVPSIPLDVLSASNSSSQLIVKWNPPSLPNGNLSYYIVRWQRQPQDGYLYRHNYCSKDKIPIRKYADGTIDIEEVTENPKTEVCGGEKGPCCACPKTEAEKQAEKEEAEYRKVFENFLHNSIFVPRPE
Sequence of Insulin-like growth factor 1 receptor (Homo sapiens) (P08069 741-1367 limits assumed): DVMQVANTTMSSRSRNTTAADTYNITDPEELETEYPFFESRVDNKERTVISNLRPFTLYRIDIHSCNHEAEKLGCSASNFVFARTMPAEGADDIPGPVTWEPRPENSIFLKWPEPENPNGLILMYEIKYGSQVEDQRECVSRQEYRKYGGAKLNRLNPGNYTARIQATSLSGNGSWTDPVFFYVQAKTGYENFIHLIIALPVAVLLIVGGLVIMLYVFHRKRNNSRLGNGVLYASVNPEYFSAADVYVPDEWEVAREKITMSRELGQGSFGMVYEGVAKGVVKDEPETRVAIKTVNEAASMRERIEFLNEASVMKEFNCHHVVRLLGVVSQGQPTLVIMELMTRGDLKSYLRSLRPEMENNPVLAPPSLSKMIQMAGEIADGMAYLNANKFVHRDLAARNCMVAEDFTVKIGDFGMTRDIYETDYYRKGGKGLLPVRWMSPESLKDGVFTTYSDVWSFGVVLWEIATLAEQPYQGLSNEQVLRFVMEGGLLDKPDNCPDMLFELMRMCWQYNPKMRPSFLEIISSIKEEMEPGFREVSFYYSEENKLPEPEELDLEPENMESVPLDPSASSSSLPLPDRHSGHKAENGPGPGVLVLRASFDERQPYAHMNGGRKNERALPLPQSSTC

[5] = molecular target: Insulin-like growth factor 1 receptor (Homo sapiens) (UniProt P08069); settings: at 10 µM
[6] = molecular target: T3, Inhibitor of nuclear factor kappa-B kinase subunit alpha (Homo sapiens) (UniProt O15111); settings: at 1 µM
T3 sequence (whole entry): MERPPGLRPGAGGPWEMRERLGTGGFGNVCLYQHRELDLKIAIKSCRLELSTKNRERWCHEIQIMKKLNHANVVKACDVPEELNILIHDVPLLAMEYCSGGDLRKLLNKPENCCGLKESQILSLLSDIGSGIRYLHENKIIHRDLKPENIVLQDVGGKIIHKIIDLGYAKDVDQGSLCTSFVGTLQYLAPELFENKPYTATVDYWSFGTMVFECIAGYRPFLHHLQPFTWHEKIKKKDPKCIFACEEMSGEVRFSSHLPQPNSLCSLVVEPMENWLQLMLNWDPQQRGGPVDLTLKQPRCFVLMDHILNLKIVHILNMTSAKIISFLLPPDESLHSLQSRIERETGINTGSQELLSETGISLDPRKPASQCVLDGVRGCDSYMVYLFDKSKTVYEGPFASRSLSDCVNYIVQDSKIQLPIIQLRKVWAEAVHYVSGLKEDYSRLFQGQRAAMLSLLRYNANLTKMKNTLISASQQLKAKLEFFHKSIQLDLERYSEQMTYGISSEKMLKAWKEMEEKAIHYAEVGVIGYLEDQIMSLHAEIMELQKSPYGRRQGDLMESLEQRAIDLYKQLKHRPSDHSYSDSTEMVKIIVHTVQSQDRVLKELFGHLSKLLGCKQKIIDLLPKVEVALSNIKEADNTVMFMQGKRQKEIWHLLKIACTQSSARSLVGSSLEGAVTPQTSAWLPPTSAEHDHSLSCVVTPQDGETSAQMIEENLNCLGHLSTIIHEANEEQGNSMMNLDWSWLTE

[7] = molecular target: T3, Inhibitor of nuclear factor kappa-B kinase subunit alpha (Homo sapiens); settings: at 10 µM
[8] = molecular target: T4, Inhibitor of nuclear factor kappa-B kinase subunit beta (Homo sapiens) (UniProt O14920); settings: at 1 µM
T4 sequence (whole entry): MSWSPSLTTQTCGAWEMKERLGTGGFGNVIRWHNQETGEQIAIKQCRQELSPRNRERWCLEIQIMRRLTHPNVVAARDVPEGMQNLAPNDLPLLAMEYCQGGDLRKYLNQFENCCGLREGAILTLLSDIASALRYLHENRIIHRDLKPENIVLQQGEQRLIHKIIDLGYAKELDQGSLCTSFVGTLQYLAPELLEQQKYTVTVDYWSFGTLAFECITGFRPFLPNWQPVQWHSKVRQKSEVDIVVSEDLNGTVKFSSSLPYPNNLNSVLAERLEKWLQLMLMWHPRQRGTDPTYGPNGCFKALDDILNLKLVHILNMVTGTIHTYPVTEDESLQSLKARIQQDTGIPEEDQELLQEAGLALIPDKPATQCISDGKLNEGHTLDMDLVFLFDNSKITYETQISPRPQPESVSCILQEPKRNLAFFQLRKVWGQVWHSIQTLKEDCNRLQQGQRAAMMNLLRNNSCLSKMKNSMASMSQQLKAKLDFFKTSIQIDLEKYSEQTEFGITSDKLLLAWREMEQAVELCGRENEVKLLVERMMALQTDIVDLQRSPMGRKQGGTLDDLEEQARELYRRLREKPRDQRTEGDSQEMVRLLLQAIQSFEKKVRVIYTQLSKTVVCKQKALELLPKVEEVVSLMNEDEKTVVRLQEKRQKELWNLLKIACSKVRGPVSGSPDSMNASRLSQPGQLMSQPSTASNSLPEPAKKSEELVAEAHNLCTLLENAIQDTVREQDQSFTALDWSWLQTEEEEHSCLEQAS

[9] = molecular target: T4, Inhibitor of nuclear factor kappa-B kinase subunit beta (Homo sapiens); settings: at 10 µM
[10] = molecular target: Insulin receptor (Homo sapiens) (UniProt P06213); settings: at 1 µM
Sequence of Insulin receptor (Homo sapiens) (P06213 28-758 limits assumed): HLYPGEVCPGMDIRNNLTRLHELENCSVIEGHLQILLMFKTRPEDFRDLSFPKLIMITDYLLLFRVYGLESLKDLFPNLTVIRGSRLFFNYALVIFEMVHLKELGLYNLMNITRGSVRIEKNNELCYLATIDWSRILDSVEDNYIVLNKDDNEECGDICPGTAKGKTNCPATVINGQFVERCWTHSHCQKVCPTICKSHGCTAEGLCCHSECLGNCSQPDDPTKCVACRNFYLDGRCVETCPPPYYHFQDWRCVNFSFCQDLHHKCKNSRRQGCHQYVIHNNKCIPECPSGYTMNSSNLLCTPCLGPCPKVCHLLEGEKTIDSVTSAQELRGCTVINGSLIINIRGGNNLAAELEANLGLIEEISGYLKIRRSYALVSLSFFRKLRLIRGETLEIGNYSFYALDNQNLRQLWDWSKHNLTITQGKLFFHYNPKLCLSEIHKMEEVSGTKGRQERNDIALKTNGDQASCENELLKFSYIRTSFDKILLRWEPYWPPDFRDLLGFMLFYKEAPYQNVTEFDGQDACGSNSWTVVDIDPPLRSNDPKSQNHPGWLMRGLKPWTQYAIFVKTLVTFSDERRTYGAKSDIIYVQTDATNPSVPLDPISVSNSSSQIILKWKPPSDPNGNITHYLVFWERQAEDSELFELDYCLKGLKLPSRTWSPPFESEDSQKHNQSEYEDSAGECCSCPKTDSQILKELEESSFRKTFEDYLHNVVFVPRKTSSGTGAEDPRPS
Sequence of Insulin receptor (Homo sapiens) (P06213 763-1382 limits assumed): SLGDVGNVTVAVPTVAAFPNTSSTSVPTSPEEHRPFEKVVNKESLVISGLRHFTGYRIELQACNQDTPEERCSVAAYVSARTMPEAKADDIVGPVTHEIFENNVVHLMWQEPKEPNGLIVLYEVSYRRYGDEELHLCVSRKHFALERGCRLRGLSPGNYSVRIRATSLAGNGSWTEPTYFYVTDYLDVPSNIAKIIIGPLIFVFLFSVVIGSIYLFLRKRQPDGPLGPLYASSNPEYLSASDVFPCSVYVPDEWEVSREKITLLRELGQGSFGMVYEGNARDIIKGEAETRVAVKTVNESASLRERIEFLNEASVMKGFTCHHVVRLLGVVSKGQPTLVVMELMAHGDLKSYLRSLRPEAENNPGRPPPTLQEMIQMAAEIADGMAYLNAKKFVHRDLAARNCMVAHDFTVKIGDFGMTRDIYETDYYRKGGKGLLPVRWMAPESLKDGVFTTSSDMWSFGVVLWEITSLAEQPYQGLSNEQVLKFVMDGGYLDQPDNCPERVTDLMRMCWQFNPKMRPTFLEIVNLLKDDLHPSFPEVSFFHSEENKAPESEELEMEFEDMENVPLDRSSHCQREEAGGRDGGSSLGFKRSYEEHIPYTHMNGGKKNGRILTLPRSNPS

## O=C1NC(=O)c2cc(Nc3ccc(F)cc3)c(Nc3ccc(F)cc3)cc21
[1]
  residual activity: 54%
[2]
  residual activity: 78%
[3]
  residual activity: 76%
[4]
  residual activity: 90%
[5]
  residual activity: 77%
[6]
  residual activity: 111%
[7]
  residual activity: 113%
[8]
  residual activity: 108%
[9]
  residual activity: 95%
[10]
  residual activity: 115%
